# High-throughput results as filed in PubChem BioAssay.
# PAD4 inh: human PAD4 inhibitors, primary screen, biochemical, fluorescence polarization, 1536-well format; Protein-arginine deiminase type-4 (Homo sapiens), Q9UM07; recombinant PAD4, RCA probe fluorescence polarization; inhibition, % at 6.36 µM; 330,000 tested, 0.41% active;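 active = percent inhibition above a cutoff equal to the mean of all tested compounds plus 3 SD, cut at about 15% in these data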
# LYPLA1 inh: LYPLA1 inhibitors, primary screen, counter-screen for PME1 inhibitor project, biochemical, fluorescence polarization, FP-Rh probe ABPP; Acyl-protein thioesterase 1 (Homo sapiens), O75608; recombinant LYPLA1; inhibition, % at 5.9 µM; 320,000 tested, 0.16% active; AID 2174, 2009;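 active = inhibition above the mean of all tested compounds plus 3 SD, set per campaign, cut at about 14% in these data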;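 note: inhibitors block serine hydrolase probe labeling of LYPLA1 so polarization falls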
# Target sequence (O75608 whole entry, looked up): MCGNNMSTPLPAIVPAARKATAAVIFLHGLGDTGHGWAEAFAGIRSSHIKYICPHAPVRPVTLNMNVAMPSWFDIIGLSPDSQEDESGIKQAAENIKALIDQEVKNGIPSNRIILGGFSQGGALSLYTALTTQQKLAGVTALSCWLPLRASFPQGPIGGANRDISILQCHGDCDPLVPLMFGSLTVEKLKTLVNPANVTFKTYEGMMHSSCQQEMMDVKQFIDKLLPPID
# PME-1 primary: PME-1 inhibitors via competitive probe labeling, primary screen, biochemical, fluorescence polarization, FP-Rh probe, HTS; Protein phosphatase methylesterase 1 (Homo sapiens), Q9Y570; recombinant PME-1; inhibition, % at 5.9 µM; 320,000 tested, 0.53% active; AID 2130, 2009;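 active = inhibition above the campaign mean of all compounds plus 3 SD, cut at about 26% in these data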;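 note: competitive labeling of PME-1 active site by serine hydrolase directed probe; inhibitors block probe labeling so polarization falls and inhibition rises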
# Target sequence (Q9Y570 whole entry, looked up): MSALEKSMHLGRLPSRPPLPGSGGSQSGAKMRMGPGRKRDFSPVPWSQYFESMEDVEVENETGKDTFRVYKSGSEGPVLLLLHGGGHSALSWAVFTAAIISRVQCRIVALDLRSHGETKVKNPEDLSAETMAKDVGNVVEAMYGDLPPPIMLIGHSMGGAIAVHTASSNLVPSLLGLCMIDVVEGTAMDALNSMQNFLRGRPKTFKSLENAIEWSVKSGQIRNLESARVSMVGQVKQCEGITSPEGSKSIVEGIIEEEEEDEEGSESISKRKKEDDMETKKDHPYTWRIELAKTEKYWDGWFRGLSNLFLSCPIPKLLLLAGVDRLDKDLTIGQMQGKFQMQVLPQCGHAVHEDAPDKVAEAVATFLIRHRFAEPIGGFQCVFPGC
# LYPLA2 counter: LYPLA2 inhibitors, primary screen, counter-screen for PME1 inhibitor project, biochemical, fluorescence polarization, FP-Rh probe ABPP; Acyl-protein thioesterase 2 (Homo sapiens), O95372; recombinant LYPLA2; AID 2177, 2009; inhibition, % at 5.9 µM; 320,000 tested, 0.38% active;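 active = inhibition above the screen-wide mean plus 3 SD, limit set per campaign, cut at about 26% in these data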
# GSTO1 counter: inhibitors of recombinant GSTO1, primary screen, counter-screen for RBBP9 inhibitor project, biochemical, fluorescence polarization. 300,000 tested, 1.1% active. Glutathione S-transferase omega-1 (Homo sapiens), P78417. activity-based probe fluorescence polarization. inhibition, % at 5.96 µM;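 active = inhibition above the campaign mean inhibition plus 3 SD, cut at about 35% in these data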
# Fam108B counter: mouse Fam108B serine hydrolase inhibitors, primary screen, counter-screen for RBBP9 inhibitor project, biochemical, fluorescence polarization; recombinant Fam108B, FP-Rh probe fluorescence polarization; inhibition, % at 9.51 µM; 300,000 tested, 0.33% active; AID 1947, 2009;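 active = inhibition above the screen mean inhibition plus 3 SD, computed separately per campaign, cut at about 18% in these data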;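 note: inhibitors lower polarization as less probe binds the enzyme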
# Fam108b confirm: mouse Fam108b serine hydrolase inhibitors, confirmation, counter-screen for RBBP9 inhibitor project, biochemical, fluorescence polarization, triplicate | recombinant Fam108b, FP-Rh probe fluorescence polarization | shares compounds with Fam108B counter | inhibition, % at 9.51 µM | 930 tested, 44% active | AID 1978, 2009;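 active = inhibition above a limit from the primary screen, the mean over all compounds plus 3 SD, cut at about 19% in these data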;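 note: inhibitors free the probe so polarization falls as inhibition rises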
# Fam108b ABPP HTS: inhibition of mouse Fam108b by HTS hits, late-stage follow-up, biochemical, gel-based ABPP, soluble recombinant form; shares compounds with Fam108B counter; AID 588649, 2011; inhibition, % at 20 µM; 260 tested, 44% active; fluorophosphonate probe; in the data active = inhibition above about 40%
# GSTO1 confirm: GSTO1 inhibitor hit confirmation, counter-screen for RBBP9 inhibitor project, biochemical, fluorescence polarization, triplicate. shares compounds with GSTO1 counter. recombinant GSTO1, probe fluorescence polarization. inhibition, % at 5.96 µM. 2,400 tested, 54% active;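 active = inhibition above the primary screen's cutoff, its mean inhibition plus 3 SD, cut at about 35% in these data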;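 note: loss of polarization as inhibitors block binding of rhodamine sulfonate ester activity probe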
# LYPLA1 conf: LYPLA1 inhibitors, retest, confirmation, counter-screen for PME1 inhibitor project, biochemical, fluorescence polarization, FP-Rh probe ABPP. shares compounds with LYPLA1 inh. recombinant LYPLA1. 480 tested, 69% active. AID 2233, 2010. inhibition, % at 5.9 µM;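 active = mean inhibition across replicates above the hit cutoff set in the primary screen, cut at about 15% in these data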;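 note: loss of FP-Rh probe labeling of LYPLA1 seen as lower polarization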
# LYPLA2 confirm: LYPLA2 inhibitors, retest, confirmation, counter-screen for PME1 inhibitor project, biochemical, fluorescence polarization, FP-Rh probe ABPP; shares compounds with LYPLA2 counter; recombinant LYPLA2; inhibition, % at 5.9 µM; 1,100 tested, 72% active; AID 2232, 2010;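 active = mean inhibition across replicates above the hit cutoff set in the primary screen, cut at about 26% in these data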;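 note: blocked labeling of the enzyme by serine hydrolase FP-Rh probe lowers polarization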
# PAD4 FP conf: human PAD4 inhibitors, confirmation, biochemical, fluorescence polarization | inhibition, % at 6.36 µM | AID 488796, 2010 | 1,200 tested, 28% active | shares compounds with PAD4 inh | recombinant PAD4, RCA probe fluorescence polarization;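 active = mean inhibition across replicates above the hit cutoff set by the earlier primary screen, cut at about 15% in these data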;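 note: inhibitors block active-site labeling by the probe so polarization falls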
# Hits are given with their value; n = inactive; x = no result shown. This is a sample that favours compounds with a hit; in the whole collection about 1.8% have one here.
SMILES,PAD4 inh,LYPLA1 inh,PME-1 primary,LYPLA2 counter,GSTO1 counter,Fam108B counter,GSTO1 confirm,others
CCn1c(C)nc2cc(C(=O)N/N=C/c3cccc(O)c3O)ccc21,n,n,n,n,45,n,n,
CCCCNc1c2c3c(cccc3n(C)c1=O)C(=O)c1ccccc1-2,90,42,75,54,44,45,n,Fam108b confirm=49;Fam108b ABPP HTS=n;LYPLA1 conf=39;LYPLA2 confirm=37;PAD4 FP conf=81
COc1ccc(NC(=S)Nc2ccc3nsnc3c2)cc1,68,61,36,86,86,29,80,Fam108b confirm=40;Fam108b ABPP HTS=55;LYPLA1 conf=n;LYPLA2 confirm=n;PAD4 FP conf=n
COc1ccc2c(c1)c1nc3n(c(=O)c1n2CC(=O)Nc1cc(C)[nH]n1)CCS3,n,n,n,n,91.9,n,n,
Cc1ccc[n+](CC(=O)Nc2cccc([N+](=O)[O-])c2)c1,n,n,n,n,n,n,x,
COc1ccc(NN=C(C=NO)C(=O)c2ccc(OC)cc2)cc1,x,x,x,x,x,x,x,Fam108b ABPP HTS=n
Cc1ccccc1OCC(=O)Nc1ccccc1C(=O)NC1CC1,n,n,n,n,n,n,x,
CCOc1cc(CNc2ccc(O)cc2)ccc1OCc1ccc(Cl)cc1Cl,30.4,n,28.7,n,87.3,n,n,
CCCCn1c(NS(=O)(=O)c2ccccc2)c(S(=O)(=O)c2ccc(C)cc2)c2nc3ccccc3nc21,66,64,28,56,92,54,83,Fam108b confirm=n;LYPLA1 conf=82;LYPLA2 confirm=91;PAD4 FP conf=n
O=Nc1ccc(O)c2ncccc12,n,n,n,n,68.8,n,n,
Cc1ccc(Nc2nc(-c3ccc(S(=O)(=O)N4CCCC4)cc3)cs2)cc1C,n,n,n,n,n,n,x,
O=C1C(Cl)=C(NS(=O)(=O)c2ccc([N+](=O)[O-])cc2)C(=O)c2ccccc21,n,n,n,n,100,n,88,
O=C1C=C(N2CCCCC2)c2ccccc2C1=O,65,40,40,27,91,69,88,Fam108b confirm=82;Fam108b ABPP HTS=n;LYPLA1 conf=37;LYPLA2 confirm=32;PAD4 FP conf=61
CC(C)c1ccccc1OCC(=O)Nc1cc(S(=O)(=O)N2CCOCC2)ccc1N1CCCC1,n,n,n,n,n,n,x,
CC(C)N=c1cc2n(-c3ccc(Cl)cc3)c3ccccc3nc-2cc1Nc1ccc(Cl)cc1,20,31,32,43,n,39,x,Fam108b confirm=n;LYPLA1 conf=15;LYPLA2 confirm=n;PAD4 FP conf=28
CCCCCn1c(NC(=O)c2ccco2)c(S(=O)(=O)c2ccc(C)cc2)c2nc3ccccc3nc21,n,n,n,n,n,n,x,
CC(=O)Nc1ccc(NC(=O)C(C)Sc2nnc(C3CC3)n2-c2ccccc2)cc1 (stereo unspecified),n,n,n,n,x,x,x,
COc1ccc2[nH]c3c(c2c1)CCN1C(=O)C(CC(=O)NC/C=C(\C)CCC=C(C)C)C[C@H](C(=O)N2CCOCC2)[C@@]31CCC1CCCC1 (stereo partly specified),n,x,x,x,x,x,x,
Cn1c(=O)c(N)c2c3c(c(Br)ccc31)C(=O)c1ccccc1-2,106,17,37,29,n,29,x,Fam108b confirm=26;LYPLA1 conf=21;PAD4 FP conf=126
COc1cccc(NS(=O)(=O)c2ccc3c(c2)CCCN3C(C)=O)c1,n,n,n,n,n,n,x,
CC(C)N(C(=O)Nc1ccc2nsnc2c1)C(C)C,78,71,32,73,98,55,77,Fam108b confirm=33;Fam108b ABPP HTS=n;LYPLA1 conf=n;LYPLA2 confirm=31;PAD4 FP conf=n
CCOC(=O)c1ccccc1Nc1cn(C(C)=O)c2ccccc12,n,n,n,n,n,n,x,
CC(=O)c1ccc(N2CCN(C(=O)c3cc(S(=O)(=O)N4CCOCC4)ccc3C)CC2)cc1,n,x,x,x,x,x,x,
CSC1=NCCN1C(=O)Cc1ccc(Cl)cc1,n,n,n,n,n,n,x,
Cc1ccc2occ(/C=N/NC(N)=S)c(=O)c2c1,n,n,n,n,n,n,x,
SMILES,PAD4 inh,LYPLA1 inh,PME-1 primary,LYPLA2 counter,GSTO1 counter,Fam108B counter,GSTO1 confirm,others
C=CCn1c(NC(=O)c2ccccc2Cl)c(C#N)c2nc3ccccc3nc21,59,39,n,50,79,49,62,Fam108b confirm=n;LYPLA1 conf=n;LYPLA2 confirm=86;PAD4 FP conf=n
O=[N+]([O-])c1cc([N+](=O)[O-])c2cccnc2c1Oc1ccccc1O,n,n,n,n,50.2,n,n,
CC(=O)c1ccc(S(=O)(=O)N(C)CCCC(=O)N2CCN(c3ncccn3)CC2)cc1,n,n,n,n,x,x,x,
Cc1ccc(SCC(=O)OCC(=O)N(CCC#N)c2ccccc2)cc1C,n,n,n,n,n,n,x,
Cc1ccc(C)c(N2CCN(S(=O)(=O)c3ccc4c(c3)NC(=O)CS4)CC2)c1,n,n,n,n,n,n,x,
O=c1/c(=C/c2ccccn2)sc2nc3ccccc3n12,n,n,n,n,n,n,x,
Cc1ccc(S(=O)(=O)c2nc(S(C)(=O)=O)sc2N2CCC3(CC2)OCCO3)cc1,n,n,n,n,63.1,n,n,
O=[N+]([O-])c1cc([N+](=O)[O-])c2cc3ccccc3nc2c1,n,n,n,n,39.3,n,n,
Cc1onc(C(=O)NCc2cccs2)c1[N+](=O)[O-],n,n,n,n,n,n,x,
